PKA-R2B activ = activators of human PKA-R2B complex. hit rate 0.079% among 340,000. activation, % at 11.4 µM. PKA-R2B holoenzyme dissociation, Cy5-IP20 fluorescence polarization; R2B truncated from residue 108, S112A mutant; 0% DMSO only, 100% 113 µM cGMP;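 active = activation above a cutoff set at the mean over all compounds plus 3 SD, cut at about 18% in these data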;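 also: higher means more holoenzyme dissociation and a rise in polarization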
Target sequence (P31323 whole entry, looked up, other chains not shown, the tested form may be a part): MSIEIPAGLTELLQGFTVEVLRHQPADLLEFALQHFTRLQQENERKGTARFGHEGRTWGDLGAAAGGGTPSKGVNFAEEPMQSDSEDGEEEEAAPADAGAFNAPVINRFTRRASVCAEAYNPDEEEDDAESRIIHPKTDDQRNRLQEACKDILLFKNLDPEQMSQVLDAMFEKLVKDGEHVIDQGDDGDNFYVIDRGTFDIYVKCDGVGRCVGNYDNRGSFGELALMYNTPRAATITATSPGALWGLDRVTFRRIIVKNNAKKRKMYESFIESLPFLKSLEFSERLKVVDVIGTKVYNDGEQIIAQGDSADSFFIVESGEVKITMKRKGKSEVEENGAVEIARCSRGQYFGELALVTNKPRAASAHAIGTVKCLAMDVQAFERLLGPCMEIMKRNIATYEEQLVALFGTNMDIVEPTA
PKA-R1A activ = activates the PKA-R1A holoenzyme complex; P00514+P68181; PKA-R1A dissociation, Cy5-IP20 fluorescence polarization; scaled: DMSO 0%, 113 µM cGMP 100%; activation, % at 11.4 µM; hit rate 0.083% among 340,000; AID 504707;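 active = percent activation above the mean of all tested compounds plus 3 SD, cut at about 19% in these data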;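 also: higher means more PKAc released from R1A so a rise in polarization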
MsrA inhibitor = inhibits bovine methionine sulfoxide reductase A; purified bovine MsrA, absorbance read-out; inhibition, % at 15.5 µM; hit rate 0.75% among 360,000; AID 651718;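 also: 0% = vehicle wells with enzyme and 100% = reference inhibitor wells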
MsrA act = bovine methionine sulfoxide reductase A activation. hit rate 0.3% among 360,000. activation, % at 10.6 µM. purified bovine MsrA, absorbance read-out; in the data active = activation above about 7.5%;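 also: 0% = vehicle and 100% = reference activator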
MsrA inh confirm = confirmation of bovine MsrA inhibitors. shares compounds with MsrA inhibitor. purified bovine MsrA, absorbance read-out. inhibition, % at 15.5 µM. hit rate 41% among 2,300. AID 651822;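 also: coupled to thioredoxin reductase with NADPH and selenocystamine and DMSO as substrate; 0% = vehicle only and 100% = full effect of reference inhibitor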
Starred values were filed as active, the others as inactive; . = no result shown. Sampled rows, rich in hits. Any-hit rate of the full collection: about 1.1%. Rule as the data show it, unless noted: active = inhibition above about 4.5%; inactive = the rest.

SMILES | PKA-R2B activ | PKA-R1A activ | MsrA inhibitor | MsrA act | MsrA inh confirm
Nc1ncc(Br)cc1Br | -9 | -9 | 1 | -4 | .
CC1=C(C(=O)N2CCOCC2)CC(CC(=O)NCCCN(C)C)C(=O)N1CCCN1CCCC1=O (stereo unspecified) | . | . | -2 | -4 | .
Cc1cc(C)n2nc(C(F)(F)F)c(-c3ccccc3)c2n1 | -8 | 1 | 4.8* | -1 | 0
COc1ccc(/C=C/C(=O)Nc2nc(C)c(C(=O)N(C)C)s2)cc1OC | -3 | -4 | 5.7* | -5 | 5
CCc1cccc(N=c2c([N+](=O)[O-])nn(-c3ccc(Cl)cc3)n2O)c1 | -7 | 2 | 5.4* | -3 | 5.3*
COc1cccc(CNC(=O)[C@H]2CCCN2C(=O)[C@H]2CCCN2C(=O)c2ccc(Cl)cc2)c1 | . | . | 0 | . | .
CC(C)c1nc(NCCO)c(C#N)c2c1CCCC2 | -9 | -6 | 8.8* | -12 | 7.0*
Cn1c(=O)c2c(c3ccccc31)OC(C)(C)C=C2 | . | . | 2 | . | .
CCOC(=O)c1ccccc1NC(=O)CN(c1ccccc1)S(=O)(=O)N(C)C | -14 | -6 | 5.6* | -2 | 4
COCCn1c(/C=C/c2ccccc2)nc2ccccc21 | 3 | 4 | 5.1* | -5 | 4
CCOC(=O)C(C#N)=CN1CCNc2ccccc21 | 13 | -4 | 2 | -3 | .
CCCC(C(=O)Nc1nccs1)c1ccccc1 (stereo unspecified) | -5 | -11 | 21* | -3 | 0
Cc1cc(C)nc(NS(=O)(=O)c2ccc(N/C=C3\CCCC3=O)cc2)n1 | 0 | -1 | 5.2* | -8 | 5.5*
CCCn1c(Cc2ccccc2)n[nH]c1=S | -11 | -3 | 0 | 1 | .
CC(C(=O)NC(C)(C)C)N1C(=O)c2cccc3cccc(c23)C1=O (stereo unspecified) | 0 | -3 | 4.8* | -5 | 3
O=C(N[C@H](C(=O)N1CCC[C@H]1C(=O)NC1CCCC1)c1ccccc1)C1CC1 | . | . | 0 | . | .
COc1ccc(NC(=O)/C(C#N)=C/c2ccc(Br)o2)cc1 | 0 | 0 | 2 | -7 | .
CSc1ncccc1C(=O)OCC(=O)NC1CCCC1 | 0 | 10 | 0 | -4 | .
CCOc1cc(C)cc2oc(=O)cc(-c3ccccc3)c12 | -5 | 3 | 6.5* | -1 | 5.1*
CN(C)c1ccc(/C=C/C=N/Nc2nc(N3CCOCC3)nc(N3CCOCC3)n2)cc1 | -2 | 3 | 6.0* | -3 | 4
CN(C(=O)c1ccc(NC(=O)Cc2cccc(NC(=O)C3CCN(C(=O)CCc4ccccc4)CC3)c2)cc1)C1CC1 | . | . | 0 | . | .
CN1c2ccsc2/C(=N/NC(=O)c2c(F)cccc2F)CS1(=O)=O | -6 | 13 | 3 | -4 | .
Cc1cc(S(=O)(=O)N2CCOCC2)ccc1OCC(=O)Nc1ccc(Br)cc1F | 13 | 1 | 0 | -2 | .
O=c1oc2ccccc2cc1-c1ccc(O)cc1O | -12 | -3 | 1 | -3 | .
O=C(NCCN1C(=O)S/C(=C\c2ccc(OC(F)F)cc2)C1=O)c1cnccn1 | -1 | 4 | 5.1* | -7 | 2
SMILES | PKA-R2B activ | PKA-R1A activ | MsrA inhibitor | MsrA act | MsrA inh confirm
Cc1cc2c(c(=O)o1)[C@@]1(C(=O)N(C)c3ccccc31)C1=C(CC(C)(C)OC1=O)O2 | . | . | 0 | . | .
Cc1cc(C)nc(N/N=C/c2sccc2C)n1 | 10 | -1 | 5.3* | -7 | 4
COc1ccccc1NS(=O)(=O)c1cc(-c2cnc(C3CC3)o2)ccc1C | -1 | 0 | 0 | -4 | .
COc1ccccc1N/C=C/C(=C(C#N)C#N)N(C)C | -6 | -7 | 5.5* | -4 | 3
C(=N\Nc1ncnc2sc3c(c12)CCC3)/c1cccs1 | 3 | -4 | 4 | -9 | .
CCc1nc(N)c(C#N)c(-c2ccccc2OC)c1C | -12 | -7 | 4.7* | -10 | 0
O=C(c1ccco1)N(CCO)Cc1cc2cc3c(cc2[nH]c1=O)OCO3 | -5 | -8 | 6.1* | -1 | 3
CCCN(C)C[C@H]1Oc2ncc(Br)cc2C(=O)N([C@@H](C)CO)C[C@@H]1C | -4 | 2 | 2 | -5 | .
COCCN1Cc2cc(C(=O)OC)c3c(c2C1=O)c1ccccc1n3S(=O)(=O)c1ccc(C)cc1 | . | . | 1 | . | .
CCOC(=O)c1cccc(S(=O)(=O)N(CCO)Cc2cc3cc(OC)ccc3[nH]c2=O)c1 | -2 | 0 | . | -5 | .
CC(=O)C1=C(C)N(CC(C)C)C(=S)NC1c1ccc(Br)cc1 (stereo unspecified) | . | . | 1 | . | .
O=C(O)c1ccc2c3c(cccc13)C(=O)N(c1ccccc1)C2=O | 1 | -3 | 4 | -7 | .
COc1ccc(/C=C(/NC(=O)c2ccccc2)c2nc3ccccc3[nH]2)cc1OC | -8 | 5 | 6.5* | -7 | 4
C[C@@H]1CN([C@@H](C)CO)C(=O)c2ccccc2-c2ccccc2CO[C@@H]1CN(C)Cc1ccc(Cl)c(Cl)c1 | . | . | 1 | . | .
O=C(Nc1ccc(C(=O)O)cc1)/C(=C\c1ccc2c(c1)OCO2)NC(=O)c1ccccc1 | -8 | 1 | 4 | -16 | .
Cc1cc(N/N=C/c2ccc(O)cc2O)nc(-n2nc(C)cc2C)n1 | -14 | 7 | 4.8* | -10 | 4
CC1C(=O)N(Cc2cn(CCC3OCCO3)nn2)CCS(=O)(=O)N1Cc1ccc(-c2ccncc2)cc1 (stereo unspecified) | -6 | 2 | -1 | -2 | .
Cc1cc(C(=O)N/N=C/C=C/c2ccc(Br)cc2)n[nH]1 | -3 | 7 | 6.0* | -3 | 3
O=C(C1=C(c2ccccc2)C(=O)c2ccccc2C1=O)c1ccccc1 | -8 | 11 | 72* | -1 | 59*
Cc1ccsc1/C=N/NC(=O)c1ccco1 | 2 | -4 | 5.6* | -4 | 5.8*
CCc1cc(-c2[nH]ncc2-c2ccc(OC)cc2)c(O)cc1O | -13 | -5 | 7.1* | -1 | 3
Cc1cc(Nc2cccc(C(F)(F)F)c2)cc(=O)n1-c1cccc(C(F)(F)F)c1 | . | . | 1 | . | .
CN1C2CCC1/C(=C\c1ccc(F)cc1)C(=O)/C2=C/c1ccc(F)cc1 | -5 | 0 | 0 | -6 | .
O=C(COc1ccccc1F)NCCc1ccc2c(c1)OCCO2 | 2 | -4 | -1 | -2 | .
CCN(CC)c1ccc(/C=N/NC(=O)c2ccco2)c(O)c1 | 0 | -7 | 2 | -2 | .
SMILES | PKA-R2B activ | PKA-R1A activ | MsrA inhibitor | MsrA act | MsrA inh confirm
COC(=O)[C@]12C[C@H](CC(=O)N3CCCC3)C(=O)N(CCC3=CCCCC3)C1=C[C@H](COCc1ccccc1)O[C@@H]2C | . | . | 1 | . | .
COc1ccc2cc(S(=O)(=O)c3ccccc3)c(=O)oc2c1 | 2 | -1 | 5.3* | -5 | 4
Cc1nc2c(C)cccn2c1/C(O)=C1\C(=O)C(=O)N(CCN(C)C)C1c1ccco1 (stereo unspecified) | -3 | -6 | 4.7* | -9 | 0
Cc1cccc(OCCCN2CCC(C(O)(c3ccccc3)c3ccccc3)CC2)c1 | . | . | 1 | . | .
Cn1cc(CC(=O)Nc2ccc(Oc3cccnc3)cc2)c2ccccc21 | . | . | 1 | . | .
CC1CC(=O)NN=C1c1ccc(N(C)C)c([N+](=O)[O-])c1 (stereo unspecified) | 9 | 5 | 4.7* | -5 | 4

Screens as filed in PubChem.
